# Where “and” joins values, the source holds several entries; their conditions need not be identical. Equal entries are not always repeated. Records with an inconclusive call do not appear. Calls of active or inactive are those of the source. Unless noted, the call rests on the fitted dose curve; in most records, active means well fitted curve in the direction sought with a large enough effect; inconclusive means small, poorly fitted or top-dose-only effect, or another doubt; inactive means no such curve, though single readings can be large; an effect the other way counts as inactive or inconclusive.
# Key:
# [1] = target: Tyrosine-protein kinase Yes (Homo sapiens) (UniProt P07947); test: qHTS for small molecule inhibitors of Yes1 kinase: Primary Screen (AID 686947); further: nearly all actives have a fitted effect of over 60% in size; further: potency means the concentration at half of the fitted maximal effect
# In short: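 ADP-Glo luminescence reports ADP formed by 4 nM Yes1 phosphorylating poly(E4Y) (0.3 mg/mL) with 0.1 mM ATP for 60 min at room temperature, following 20 min compound preincubation; normalised between DMSO wells with and without enzyme.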
# [2] = qHTS for small molecule inhibitors of Yes1 kinase: Counter Assay (AID 686950);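 further: no kinase present so only ADP-Glo detection of a fixed ADP amount is tested; luminescence from ADP-Glo reporting ADP in a fixed ATP and ADP mixture; 0% = DMSO wells with ATP plus ADP and -100% = ATP-only wells without ADP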
# In short: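 ADP-Glo luminescence read after a 60 min room-temperature incubation of compound with an ATP/ADP mix (0.08 mM/0.02 mM) and no kinase, following a 20 min compound preincubation. Signal scaled between ATP+ADP (max) and 0.1 mM ATP-only (min) wells; Tris pH 7.5, Mg2+, DTT.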
# [3] = qHTS Assay for Identifying Gametocytocidal Compounds (AID 743244); further: potency means the concentration at half of the fitted maximal effect;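 on max response: on the % scale 0 is the no-effect control and ±100 the full control effect; actives lower the fluorescent signal which means gametocytes are killed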; settings: P. falciparum 3D7 stage III-V gametocytes, alamarBlue, 72 h; max response: stronger effect = lower value
# In short: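 Compounds are pinned into medium, gametocytes (stage III–V, 3D7, 20,000 cells/well) added, and plates held 72 h at 37 °C in 5% CO2. AlamarBlue follows for 24 h before fluorescence reading.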
# [4] = qHTS profiling for inhibitors of Plasmodium falciparum (3D7) proliferation (AID 743322; call rule not given here;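 further: infected erythrocytes exposed to compound for 72 h before lysis; 100% = DMSO vehicle wells and 0% = 0.29 µM artemisinin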); settings: P. falciparum 3D7 proliferation; at 28.7 µM (top of the series) unless noted
# In short: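 Parasite DNA was quantified by SYBR Green I fluorescence (ex 485, em 535 nm) after overnight lysis in saponin/Triton buffer at room temperature. Cultures at 0.3% parasitemia and 2.5% hematocrit were first exposed to compound for 72 h at 37 C; signals were normalised to artemisinin (0.29 uM) and vehicle wells.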
# [5] = qHTS profiling for inhibitors of Plasmodium falciparum (DD2) proliferation (AID 743323; call rule not given here); settings: lower = more inhibition; at 28.7 µM (top of the series) unless noted
# In short: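 P. falciparum Dd2-infected erythrocytes (0.3% parasitemia, 2.5% hematocrit) exposed 72 h at 37 C, 5% CO2. Lysis with SYBR Green, overnight at room temperature, fluorescence 485/535 nm; normalized to 0.29 uM artemisinin and DMSO.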
# Sequence of Tyrosine-protein kinase Yes (Homo sapiens) (P07947 whole entry, looked up): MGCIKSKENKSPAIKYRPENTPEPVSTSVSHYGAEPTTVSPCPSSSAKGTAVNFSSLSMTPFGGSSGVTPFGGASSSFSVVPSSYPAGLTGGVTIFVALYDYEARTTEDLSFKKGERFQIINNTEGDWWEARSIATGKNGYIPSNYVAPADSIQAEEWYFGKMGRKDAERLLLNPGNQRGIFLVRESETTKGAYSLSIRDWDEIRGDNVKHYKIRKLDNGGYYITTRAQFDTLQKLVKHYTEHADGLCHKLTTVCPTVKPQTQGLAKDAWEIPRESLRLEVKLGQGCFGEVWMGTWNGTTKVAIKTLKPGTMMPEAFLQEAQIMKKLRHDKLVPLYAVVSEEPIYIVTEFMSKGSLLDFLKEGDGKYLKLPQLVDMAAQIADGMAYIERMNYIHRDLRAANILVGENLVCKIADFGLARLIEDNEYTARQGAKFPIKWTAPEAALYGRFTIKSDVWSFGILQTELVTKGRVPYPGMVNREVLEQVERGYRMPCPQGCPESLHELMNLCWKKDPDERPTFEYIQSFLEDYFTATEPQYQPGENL
SMILES,Potency [1],outcome [2],max response [3],remaining parasite growth % (stronger effect = lower value) [4],"activity, percent of control [5]",Potency [3]
O=C(c1cc(Cc2n[nH]c(=O)c3ccccc23)ccc1F)N1CCN(C(=O)C2CC2)CC1,inactive,inactive,10.8% (inactive),88.8% and 97.4%,97.9% and 99.7%,
Nc1cccc(S(=O)(=O)N2CCCN(S(=O)(=O)c3ccc4c(c3)OCCO4)CC2)c1,inactive,inactive,3.74% (inactive),111%,101%,
COc1ccc(CC2=NN3C([C@@H](CCc4ccccc4)[C@@H](C)O)=NC(C)C3C(=O)N2)cc1OC (stereo not given in full),inactive,inactive,-6.02% (inactive),71.5%,64.6%,
COc1nc(-c2ccc3c(c2)OCO3)n(-c2ccc(NC(=O)CSc3ccccc3)cc2)n1,inactive,inactive,6.75% (inactive),96.2%,95.9%,
C[C@@H]1CN(Cc2ccc(F)cc2)[C@@H](C)CN1C(=O)c1cc2c(C(=O)C(=O)N(C)C)cn(C)c2cc1Cl,inactive,inactive,12.3% (inactive),69.2%,79.8%,
O=C(O)CCc1ccc(NCc2cccc(Oc3ccccc3)c2)cc1,inactive,inactive,20.3% (inactive),29.5%,102%,
Cc1ccccc1C(C(=O)NC1CCCC1)N(C(=O)Cn1cnc2ccccc21)c1cccc(F)c1 (stereo not given),inactive,inactive,-12.2% (inactive),45.1%,58.9%,
C[C@H](NC(=O)Cc1cc(F)cc(F)c1)C(=O)N[C@@H]1C(=O)N(C)c2ccccc2-c2ccccc21,inactive,inactive,-14.2% (inactive),7.69%,7.48%,
CCOC(=O)N[C@@H]1CC[C@@H]2[C@@H](C1)C[C@H]1C(=O)O[C@H](C)[C@H]1[C@@H]2C=Cc1ccc(-c2cccc(F)c2)cn1,inactive,inactive,-4.74% (inactive),1.23%,7.47%,
CNCc1ccc(-c2[nH]c3cc(F)cc4c3c2CCNC4=O)cc1,0.308 µM (active),inactive,,28.7%,77.5%,29.6 µM (active)
CC(C)OC(=O)C1=CN(C(=O)c2ccc(F)c(F)c2)CC(C)(C)c2c1[nH]c1ccccc21,inactive,inactive,18.7% (inactive),15.1%,36.4%,
O=C1CCCC2=C1C(c1[nH]ncc1Cl)N=C(Nc1nc3ccccc3o1)N2 (stereo not given),inactive,inactive,6.89% (inactive),115%,105%,
Cc1n[nH]c(C)c1Cc1sc2c(c1C(=O)N1C[C@H](O)CO1)c(=O)n(C)c(=O)n2CC(C)C,inactive,inactive,4.91% (inactive),111%,99.9%,
Cc1ccc2c(c1)C(=O)[C@@]1(O)CCN(c3ccccc3)C1=N2,inactive,inactive,-1.35% (inactive),104%,112%,
Oc1cccc(-c2nc(N3CCOCC3)c3oc4ncccc4c3n2)c1,inactive,inactive,-13.9% (inactive),-0.106%,2.54%,
